# Data published in article PMC4336329 (PLoS ONE, 2015).
# The campaign covered roughly 310,000 compounds. About 14,000 (4.5%) showed an effect of 50% or more. Effects have a minus sign here. Only a selection was taken, and strong results are over-represented in it overall.
# Molecular target: human ether-à-go-go-related gene (hERG) potassium channel (human, UniProt Q12809)
# Experiment: primary screen, population patch clamp on CHO cells stably expressing hERG; higher = less effect of the substance
# 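Also: peak tail current of the secondary pulse compared with the same well before compound.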
# Chain of human ether-à-go-go-related gene (hERG) potassium channel (Q12809 whole entry, looked up): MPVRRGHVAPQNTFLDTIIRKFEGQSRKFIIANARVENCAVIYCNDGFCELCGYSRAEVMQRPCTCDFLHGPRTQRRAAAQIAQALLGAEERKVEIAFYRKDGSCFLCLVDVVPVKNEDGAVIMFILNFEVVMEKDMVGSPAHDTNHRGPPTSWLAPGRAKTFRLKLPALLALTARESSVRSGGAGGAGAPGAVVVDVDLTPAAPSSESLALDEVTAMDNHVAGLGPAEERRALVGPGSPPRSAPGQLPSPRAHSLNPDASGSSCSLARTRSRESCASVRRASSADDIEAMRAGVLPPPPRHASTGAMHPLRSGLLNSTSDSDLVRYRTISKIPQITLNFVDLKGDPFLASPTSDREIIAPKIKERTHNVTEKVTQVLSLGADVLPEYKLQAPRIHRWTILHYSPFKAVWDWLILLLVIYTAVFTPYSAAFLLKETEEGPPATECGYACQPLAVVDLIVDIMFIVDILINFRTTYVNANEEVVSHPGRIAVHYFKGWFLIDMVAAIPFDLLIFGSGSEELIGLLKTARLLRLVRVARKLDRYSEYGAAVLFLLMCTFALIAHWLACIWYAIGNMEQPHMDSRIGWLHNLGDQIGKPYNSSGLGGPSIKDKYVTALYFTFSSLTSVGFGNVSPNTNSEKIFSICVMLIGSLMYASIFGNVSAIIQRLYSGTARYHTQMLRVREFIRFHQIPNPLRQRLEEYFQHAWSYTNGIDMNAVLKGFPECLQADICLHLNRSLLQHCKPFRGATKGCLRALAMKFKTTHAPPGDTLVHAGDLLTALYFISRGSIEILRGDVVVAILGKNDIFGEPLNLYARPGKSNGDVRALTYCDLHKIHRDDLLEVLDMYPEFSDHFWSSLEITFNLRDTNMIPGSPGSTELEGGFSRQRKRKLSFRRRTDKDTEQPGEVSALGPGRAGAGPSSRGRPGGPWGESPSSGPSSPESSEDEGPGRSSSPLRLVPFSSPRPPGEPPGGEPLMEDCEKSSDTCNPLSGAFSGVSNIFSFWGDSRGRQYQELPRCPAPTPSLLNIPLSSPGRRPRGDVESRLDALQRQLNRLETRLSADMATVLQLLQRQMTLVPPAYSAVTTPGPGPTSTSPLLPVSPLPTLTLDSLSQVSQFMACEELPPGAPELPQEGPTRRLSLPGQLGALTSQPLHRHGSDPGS
row,Structure (SMILES),"hERG current change (%, negative = inhibition) at 10uM [%]"
1,CCCN1CCC(=O)N([C@H](COc2ccccc2)Cc2ccccc2)CC1,-68.1
2,Cc1sc2nc(CN3CCN(c4ccc(O)cc4)CC3)[nH]c(=O)c2c1C,14.4
3,Cc1ccc(S(=O)(=O)Nc2ccc(SC(F)F)cc2)c(C)c1,10.3
4,O=C(CN(C1CCCCC1)S(=O)(=O)c1ccc(Cl)cc1)NCCCO,-25.8
5,CCCCn1c(N)c(N(CC(C)C)C(=O)C2CC(=O)N(CCc3ccccc3)C2)c(=O)[nH]c1=O (centres unmarked),7.09
6,COc1cccc(CN(C)C(=O)CCNC(=O)c2ccc(Br)cc2)c1,0.786
7,CN1CCN(Cc2nc(-c3cccs3)no2)CC1c1ccccc1 (centres unmarked),-8.45
8,CCC1(CC)NC(=O)N(CC(=O)OCC(=O)c2ccccc2OC)C1=O,0.647
9,Cc1ccc(S(=O)(=O)NC(CCc2ccccc2)CC(=O)C(C)(C)C)cc1 (centres unmarked),-0.463
10,COc1ccccc1C(=O)Nc1ccc2c(c1)CCCN2C(=O)c1ccccc1,-39.8
11,COc1cc(/C=N/NC(=O)CN2CCCCC2)ccc1OCc1ccc(Br)cc1,-59
12,O=C(c1ccc(Br)s1)N1CCN(c2ncccn2)CC1,-20.3
13,COc1ccc(C(=O)N/C(=C\c2ccccc2)C(=O)Nc2ccccc2C(=O)O)cc1,11.3
14,Cc1ncc(CN2CCCC(C(=O)Nc3ccc(-c4cccc(F)c4)cc3)C2)cn1 (centres unmarked),-73.2
15,Cc1ccc(-c2csc3nc4c5ccccc5c(NCCCN(C)C)nn4c(=O)c23)cc1,-78
16,CCC(=O)N1CCc2cc(S(=O)(=O)N3CCCCCC3)ccc21,12.6
17,O=C(CN1CCC(NC(=O)C2CC2)CC1)Nc1ccccc1[N+](=O)[O-],22.1
18,COc1ccc(/C=C(\NC(=O)c2cccs2)C(=O)Nc2cccc3ccccc23)cc1OC,-7.06
19,COCCn1nnnc1CN1CCC(Cc2ccccc2)CC1.Cl,-3.18
20,COc1ccccc1-n1c(=O)oc2ccc(Cl)cc2c1=O,-7.54
21,CCN(CCCNC(=O)C1CCN(S(=O)(=O)CC)CC1)c1ccccc1,-21.7
22,CCOC(=O)N1CCN(C(=O)CSc2nc(-c3cccc(C)c3)ns2)CC1,-38.8

row,Structure (SMILES),"hERG current change (%, negative = inhibition) at 10uM [%]"
1,O=c1[nH]c(/C=C\c2cccs2)nc(O)c1[N+](=O)[O-],-4.76
2,O=C(COC(=O)c1ccccc1C(=O)N1CCN(c2ccccc2)CC1)NCc1ccccc1,-58
3,CC1CCc2c(sc3nc(CN4CCOCC4)nc(N4CCc5ccccc5C4)c23)C1 (centres unmarked),-8.23
4,O=C1N=C(N2CCOCC2)S/C1=C/c1cccs1,-5.52
5,CCOC(=O)C(NC(=O)C1CCCN1C(=O)OCc1ccccc1)C(=O)OCC (centres unmarked),-0.938
6,COc1ccc(-c2nc(CN3CCC(C(=O)N4CCOCC4)CC3)c(C)o2)cc1C,-6.98
7,O=C(O)CN1c2cccc3cccc(c23)S1(=O)=O,32.4
8,Cn1c(-c2ccc(Br)cc2)cnc1NCc1cccnc1,-41.3
9,COc1ccc(OC)c(NC(=O)C2CC(=O)N(c3ccccc3)C2)c1 (centres unmarked),5.86
10,CCOC(=O)C1(CCCc2ccccc2)CCN(Cc2cnc(C)s2)CC1,-73.1
11,Nc1c2c(nc3ccn(Cc4ccccc4)c(=O)c13)CCC2,-66
12,Cc1ccc(C(C)C)cc1OCC(=O)NNC(=O)Nc1ccccc1,28.3
13,CC(CCN1CCN(c2ccc(F)cc2)CC1)c1ccccc1 (centres unmarked),-64.3
14,Cc1ccc(C(=O)N/C(=C/c2cccnc2)C(=O)NCc2ccco2)cc1,-41.7
15,COc1ccc(S(N)(=O)=O)cc1C(=O)NCCCN1CCN(c2cccc(Cl)c2)CC1.CS(=O)(=O)O,-23.9
16,O=C(c1ccccc1)N1CCN(c2ccc([N+](=O)[O-])c(NCc3ccco3)c2)CC1,-47.2
17,O=C(NCCNc1ccc(Cl)cc1[N+](=O)[O-])c1cccnc1,-29.4
18,COc1ccc2ccccc2c1CNC(C)c1ccccc1.O=C(O)C(=O)O (centres unmarked),-44.4
19,Cc1nc2c(-c3ccc(F)cc3)c(C)nn2c(C)c1CCC(=O)Nc1ccccc1F,-10.7
20,COc1cccc(-c2ccc(NC(=O)C3CCCN(Cc4cnn(C(C)C)c4)C3)cc2)c1 (centres unmarked),-79.7
21,CCN(CC(=O)NC(C)C)C(=O)c1ccc(S(=O)(=O)N(C)c2ccccc2OC)cc1,-2.53
22,CC(=O)N1CCc2c(sc(NC(=O)CS(=O)(=O)c3ccc(F)cc3)c2C(N)=O)C1,15.7
